Assay outcomes deposited in PubChem BioAssay by Bradner/Qi Labs at DFCI.
CBX7 AlphaScr = inhibitors of human CBX7 binding to H3K27me3 peptide; AlphaScreen His6-CBX7 / biotin-H3K27me3 peptide binding; active compounds read low; normalised signal (fraction of DMSO) (concentration not given with the values); 66,000 tested, 1.1% active; in the data active = normalised signal below about 0.5
Target sequence (O95931 whole entry, looked up): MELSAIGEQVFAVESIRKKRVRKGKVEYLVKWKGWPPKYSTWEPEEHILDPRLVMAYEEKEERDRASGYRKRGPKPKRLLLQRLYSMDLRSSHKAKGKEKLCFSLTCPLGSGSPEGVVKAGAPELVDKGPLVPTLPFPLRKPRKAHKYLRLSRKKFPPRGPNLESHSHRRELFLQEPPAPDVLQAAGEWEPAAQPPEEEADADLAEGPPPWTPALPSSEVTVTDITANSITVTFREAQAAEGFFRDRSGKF
* hit, by the source's call. Only a selection was taken, and hits are over-represented in it overall.

Screening COc1ccc(-c2nc(-c3ccc(Cl)cc3)no2)cc1 returned CBX7 AlphaScr 1.1.
`CCOc1c(OC)cccc1C1CC(=O)Nc2cc3c(cc21)OCO3` (stereo not drawn) gave CBX7 AlphaScr 0.8.
Screening CCN(CC)c1ccc(Nc2nc(-c3c(C)nc4ccccn34)cs2)cc1 returned CBX7 AlphaScr 0.076*.
Screening CCOC(=O)N1CCc2c(sc(NCc3cccs3)c2C(=O)Nc2ccc(OC)cc2OC)C1 returned CBX7 AlphaScr 0.86.
Screening CCOC(=O)c1[nH]cnc1C(=O)Nc1ccc(Br)cc1 returned CBX7 AlphaScr 0.98.
For COc1ccccc1-c1nnc(NC(=O)c2ccc(S(=O)(=O)N3CCCC(C)C3)cc2)o1 (stereo not drawn) the results were CBX7 AlphaScr 0.82.
Screening Cc1ccccc1OCC(=O)NCCc1nc2ccccc2[nH]1 returned CBX7 AlphaScr 1.
`COc1ccc(CNC(=O)c2ccc3c(c2)N(Cc2cccc(F)c2)C(=O)c2ccccc2S3)cc1` gave CBX7 AlphaScr 0.96.
Screening Cc1nc(N)sc1-c1csc(Nc2cccc(Cl)c2)n1 returned CBX7 AlphaScr 0.77.
`O=C(Nc1cccc(F)c1)C(Cc1ccccc1)NS(=O)(=O)c1ccc(Br)s1` (stereo not drawn) gave CBX7 AlphaScr 0.79.
Cc1ccc(-n2cc(-c3ccccc3)c3c(NCCCN4CCOCC4)ncnc32)cc1 was read as CBX7 AlphaScr 0.95.
Screening Cc1ccc(Cn2nnc3c(=O)n(CC(=O)NCc4ccc(F)cc4)cnc32)cc1 returned CBX7 AlphaScr 0.89.
OC1CCCCc2c1[nH]c1ccc(C3CCCCC3)cc21 (stereo not drawn) was read as CBX7 AlphaScr 0.72.
For OC(C#CCN1CCCCCC1)(c1ccccc1)c1ccccc1 the results were CBX7 AlphaScr 1.
COc1cc(Nc2nc(-c3cc(C)ccc3C)cs2)c(OC)cc1Cl was read as CBX7 AlphaScr 0.69.
`Cn1c(C(=O)N2CCCCCC2)cc2sc(Cl)cc21` gave CBX7 AlphaScr 0.99.
Screening CCN(CC)CCNC(=O)c1cc(Nc2cc(C)cc(C)c2)nc2ccccc12 returned CBX7 AlphaScr 1.3.
Screening Cc1ccc(NC(=O)c2ccccc2O)nc1 returned CBX7 AlphaScr 0.92.
`Cc1cc2ncn(C(C)c3ccccc3)c2cc1C` (stereo not drawn) gave CBX7 AlphaScr 1.
For COC(=O)c1c[nH]n2c(NC3CCCCCC3)c(-c3ccc(F)cc3)nc12 the results were CBX7 AlphaScr 0.45*.
`CC(NS(=O)(=O)c1ccc(F)cc1)C(c1cccs1)N1CCN(C)CC1` (stereo not drawn) gave CBX7 AlphaScr 1.
Screening CCc1ccc(NC(=O)c2cc(-c3ccccc3OC)on2)cc1 returned CBX7 AlphaScr 1.2.
`COc1ccc(-n2nc(C(=O)NCCc3ccc(OC)c(OC)c3)c3ccccc3c2=O)c(OC)c1` gave CBX7 AlphaScr 0.93.
`COC(=O)c1c[nH]n2c(=O)c(Cc3ccccc3F)c(C)nc12` gave CBX7 AlphaScr 1.2.
For Cc1ccc(CNC(=O)c2cccc3c2C(=O)N(C2CCCCC2)C3)cc1 the results were CBX7 AlphaScr 1.
`Cc1ccc(OCCCCc2c(C)n[nH]c2C)c(C(C)(C)C)c1` gave CBX7 AlphaScr 0.42*.
`COc1ccc(CNc2oc(COc3cccc(C)c3)nc2C#N)cc1` gave CBX7 AlphaScr 0.67.
Screening COc1cc(OC)c(NC2c3ccccc3C(=O)N2c2ccc(C)cn2)cc1Cl (stereo not drawn) returned CBX7 AlphaScr 0.41*.
`CCN(CC)c1ccc(Nc2nc(-c3c(C)nc4sccn34)cs2)cc1` gave CBX7 AlphaScr 0.1*.
For O=C(Nc1ccc2c(c1)OCO2)[C@H](CSCc1ccccc1)N1Cc2ccccc2C1=O the results were CBX7 AlphaScr 0.71.
For CCCCN(CC)S(=O)(=O)c1ccc(C(=O)Nc2ccccc2-c2nc3ccccc3s2)cc1 the results were CBX7 AlphaScr 1.1.
For O=C(C1CC1)N1CCc2cc(S(=O)(=O)NCCCN3CCN(c4ccccc4F)CC3)ccc21 the results were CBX7 AlphaScr 0.96.
For Cn1c(COc2cccc3cccnc23)nnc1SCC(=O)c1ccc(F)cc1 the results were CBX7 AlphaScr 0.99.
`CCOC(=O)c1c[nH]c2ccc(C(C)C)cc2c1=O` gave CBX7 AlphaScr 0.86.
`COc1ccc(NC2c3ccccc3C(=O)N2Cc2ccccc2)cc1Cl` (stereo not drawn) gave CBX7 AlphaScr 0.99.
`CCCCN(CC)CCCNC(=O)c1ccc2c(c1)N(Cc1cc(C)ccc1C)C(=O)CS2` gave CBX7 AlphaScr 1.
CN(C1CCCCC1)S(=O)(=O)c1ccc(C(=O)Nc2ccccc2-c2nc3ccccc3[nH]2)cc1 was read as CBX7 AlphaScr 0.93.
